Only some compounds are listed: those with a hit (about 8.1% of all), similar ones and a draw of the others.
MCF10A rerep = inducers of DNA re-replication in MCF 10A breast cells; MCF 10A DNA re-replication, Hoechst nuclear intensity, 48 h; Potency, µM (series often up to 46.1 µM), for the others: at the top dose activity, positive = re-replication, hits mostly activators; 2.9% of 350,000 active; AID 624296; further: % of control where 0% means no effect; nearly all actives have a fitted effect of over 50% in size
SW480 rerep = induces DNA re-replication in SW480 colon adenocarcinoma cells. SW480 DNA re-replication, Hoechst DNA content imaging, 48 h. Potency, µM (doses to about 46.1 µM), without a hit: at the top dose re-replication activation, hits mostly activators. 1.8% of 340,000 active; further: % of control where 0% means no effect; nearly all actives have a fitted effect of over 55% in size
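SW480 cells exposed to compounds for 48 hr at 37 C, 5% CO2, then Hoechst-stained 40 min. Nuclear DNA content imaged by fluorescence scanning (405 nm excitation, 500-530 nm emission); re-replication scored as increased high-intensity nuclei.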
KB-V1 MDR tox = KB-V1 MDR subline cytotoxicity. KB-V1 MDR cells viability, CellTiter-Glo, 72 h. Potency, µM (doses to about 46.1 µM), hits mostly cytotoxic. 3.4% of 400,000 active. AID 1347076; further: on the % scale 0 is the no-effect control and ±100 the full control effect; nearly all actives have a fitted effect of over 60% in size
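Cytotoxicity via CellTiter-Glo luminescence after 72 h compound exposure at 37 degrees C. Cells: drug-selected KB-V1 line, DMEM phenol-red free plus 10% FBS. Compounds tested at multiple concentrations; normalized data fitted to concentration-effect curves.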
ELG1 repair inh = inhibitors of ELG1-dependent DNA repair in HEK293T cells | HEK293T ELG1-luciferase reporter, luminescence, 16 h; DNA damage induced by 5-fluorouridine | Potency, µM (series often up to 46.1 µM), without a hit: at the highest dose activity change, negative = inhibition, hits mostly inhibitors | 2.3% of 330,000 active | AID 504467; further: on the % scale 0 is the no-effect control and ±100 the full control effect; nearly all actives have a fitted effect of over 55% in size
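Luminescence from the luciferase reporter, measured 30 min after ONE-Glo reagent at room temperature, was the read-out. Beforehand, 2,000 cells per well were exposed for 16 hr at 37 °C to 5-fluorouridine together with compound or vehicle.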
KB-3-1 cytotox = KB-3-1 parental cell cytotoxicity. KB-3-1 viability, CellTiter-Glo ATP luminescence, 72 h. Potency, µM (series often up to 46.1 µM), most hits filed as cytotoxic. 1.4% of 400,000 active. AID 1347075; further: on the % scale 0 is the no-effect control and ±100 the full control effect; nearly all actives have a fitted effect of over 60% in size
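Luminescent ATP read-out (CellTiter-Glo) measures survival of drug-naive KB-3-1 cells after 72 h compound exposure at 37 °C. Titration series was screened from lowest to highest concentration, with DMSO vehicle plates as background controls.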
Starred values were filed as active, the others as inactive. The call rests on the fitted dose curve; in most records, active means well fitted curve in the direction sought with a large enough effect; inconclusive means small, poorly fitted or top-dose-only effect, or another doubt; inactive means no such curve, though single readings can be large; an effect the other way counts as inactive or inconclusive. Potency means the concentration at half of the fitted maximal effect.

`C/C(=N\NC(=O)Cc1csc(N2CCOCC2)n1)c1ccccc1` gave MCF10A rerep 5%, SW480 rerep -8%, KB-V1 MDR tox inactive, ELG1 repair inh -20% and KB-3-1 cytotox inactive.
For O=C1NC(=S)/C(=C\c2ccc(-c3ccccc3Cl)o2)S1 the results were MCF10A rerep 6.5µM*, SW480 rerep -49%, KB-V1 MDR tox inactive, ELG1 repair inh -6% and KB-3-1 cytotox inconclusive.
For CCOc1ccccc1-n1c(SCC(=O)Nc2ccccc2C(=O)O)nc2ccccc2c1=O the results were MCF10A rerep inconclusive, SW480 rerep 1%, KB-V1 MDR tox inactive, ELG1 repair inh inconclusive and KB-3-1 cytotox inactive.
`CN(C)c1ccc(/C=C/C(=O)c2ccc(O)cc2)cc1` gave MCF10A rerep inconclusive, SW480 rerep 18µM*, KB-V1 MDR tox inactive and KB-3-1 cytotox inconclusive.
Cc1ccc(C(=O)OCC(=O)NC(=O)NCc2ccccc2)cc1C was read as MCF10A rerep 10µM*, SW480 rerep 4%, KB-V1 MDR tox inactive, ELG1 repair inh 23% and KB-3-1 cytotox inactive.
`CN(C)c1ccc(/C=C(\C#N)c2ccccc2)cc1` gave MCF10A rerep 3.7µM*, SW480 rerep 3.7µM*, KB-V1 MDR tox inconclusive, ELG1 repair inh inconclusive and KB-3-1 cytotox inconclusive.
CC1(C)CC(=O)C(C(C2=C(O)CC(C)(C)CC2=O)c2ccc([N+](=O)[O-])cc2)C(=O)C1 (stereo unspecified) was read as MCF10A rerep -3%, SW480 rerep 1%, KB-V1 MDR tox inconclusive, ELG1 repair inh 5% and KB-3-1 cytotox inactive.
Screening CC(C)Cc1ccc(CN2CCCC(NC(=O)CCn3cnnn3)C2)cc1 (stereo unspecified) returned MCF10A rerep inconclusive, SW480 rerep 1%, KB-V1 MDR tox inconclusive, ELG1 repair inh 0% and KB-3-1 cytotox inactive.
For O=C(CSc1nc(O)c(Cc2ccccc2)c(=O)[nH]1)Nc1nnc(SCc2ccccc2)s1 the results were MCF10A rerep 1%, SW480 rerep -6%, KB-V1 MDR tox inactive, ELG1 repair inh -6% and KB-3-1 cytotox inactive.
For OC(COc1ccc(CNCCc2ccccc2F)cc1)CN1CCCCC1 (stereo unspecified) the results were MCF10A rerep 18µM*, SW480 rerep inconclusive, KB-V1 MDR tox inactive, ELG1 repair inh 2% and KB-3-1 cytotox inactive.
For CC(Oc1cccc(Cl)c1)C(=O)Nc1cc(Cl)ccc1N1CCOCC1 (stereo unspecified) the results were MCF10A rerep inconclusive, SW480 rerep 9.2µM*, KB-V1 MDR tox inconclusive, ELG1 repair inh inconclusive and KB-3-1 cytotox inactive.
Screening Cc1cc(C)n(-c2ccc(C(=O)Nc3ccc(C)c(S(=O)(=O)N(C)C)c3)cc2)n1 returned MCF10A rerep -7%, SW480 rerep 2%, KB-V1 MDR tox inconclusive, ELG1 repair inh 18µM* and KB-3-1 cytotox inactive.
O=C(COc1cccc2c1CCNC2=O)Nc1cccc(C(F)(F)F)c1 was read as MCF10A rerep 0%, SW480 rerep -4%, KB-V1 MDR tox inactive, ELG1 repair inh 24% and KB-3-1 cytotox inactive.
Screening Cc1nc(-c2ccccc2)nc2[nH]c(=O)n(-c3ccccc3)c(=O)c12 returned MCF10A rerep -4%, SW480 rerep -16%, KB-V1 MDR tox 21µM*, ELG1 repair inh inconclusive and KB-3-1 cytotox inconclusive.
O=C1[C@H]2[C@@H]3CCN1CCC[C@@H]2C=C[C@@H]3c1ccc(Br)cc1 was read as KB-V1 MDR tox inactive and KB-3-1 cytotox inactive.
O=C(C[n+]1cc(-c2ccc(F)cc2)n2c1CCC2)OCc1ccccc1 was read as MCF10A rerep 0%, SW480 rerep -6%, KB-V1 MDR tox inactive, ELG1 repair inh 1% and KB-3-1 cytotox inactive.
`CCC(=O)Nc1cc2c(cc1C(=O)CC)OCCO2` gave MCF10A rerep -2%, SW480 rerep 14%, KB-V1 MDR tox 21µM*, ELG1 repair inh -4% and KB-3-1 cytotox inactive.
COc1ccc(S(=O)(=O)N2CCOc3ccccc32)cc1 was read as MCF10A rerep 4.6µM*, SW480 rerep 5.8µM*, KB-V1 MDR tox inactive, ELG1 repair inh inconclusive and KB-3-1 cytotox inactive.
For COc1ccc(CNS(=O)(=O)c2ccc(Br)s2)cc1 the results were MCF10A rerep 5%, SW480 rerep -2%, KB-V1 MDR tox inactive, ELG1 repair inh 6% and KB-3-1 cytotox inactive.
Screening CCc1ccc2[nH]c(=O)c(CN(Cc3ccccc3OC)C(=O)Nc3ccccc3OC)cc2c1 returned MCF10A rerep inconclusive, SW480 rerep 7%, KB-V1 MDR tox inactive, ELG1 repair inh 23µM* and KB-3-1 cytotox inconclusive.
Screening O=C(CCl)N1c2ccccc2SCC1c1ccccc1 (stereo unspecified) returned MCF10A rerep 7.3µM*, SW480 rerep 15µM*, KB-V1 MDR tox inactive, ELG1 repair inh inconclusive and KB-3-1 cytotox inconclusive.
Screening Cc1cccc(CC2CC(=O)N(C3CCCCC3)C2=O)c1 (stereo unspecified) returned MCF10A rerep -6%, SW480 rerep -8%, KB-V1 MDR tox inactive, ELG1 repair inh 2% and KB-3-1 cytotox inactive.
CCCCc1c(C)c(C#N)c2nc3ccccc3n2c1NCCN(C)C was read as MCF10A rerep 23µM*, SW480 rerep inconclusive, KB-V1 MDR tox inactive, ELG1 repair inh -22% and KB-3-1 cytotox inactive.
For O=C(COC(=O)C1CCCCC1)NCc1ccc(Cl)cc1 the results were MCF10A rerep -6%, SW480 rerep -1%, KB-V1 MDR tox inactive, ELG1 repair inh 7% and KB-3-1 cytotox inactive.
`CN1CCN(/C=N/c2c(C#N)cnn2Cc2ccccc2)CC1` gave MCF10A rerep -2%, SW480 rerep -4%, KB-V1 MDR tox 10µM*, ELG1 repair inh -14% and KB-3-1 cytotox inactive.
Screening Cc1ccc(S(=O)(=O)Nc2cc(C)c(O)c(Sc3n[nH]c(C)n3)c2)cc1 returned MCF10A rerep inconclusive, SW480 rerep -1%, KB-V1 MDR tox inactive, ELG1 repair inh -8% and KB-3-1 cytotox inactive.
`N#Cc1cnc(SCC(=O)c2ccccc2)nc1N` gave MCF10A rerep inconclusive, SW480 rerep -22%, KB-V1 MDR tox inactive, ELG1 repair inh -3% and KB-3-1 cytotox inactive.
For Cc1cc(C)nc(Sc2nc(Nc3ccccc3)nc(Sc3nc(C)cc(C)n3)n2)n1 the results were MCF10A rerep inconclusive, SW480 rerep inconclusive, KB-V1 MDR tox inconclusive, ELG1 repair inh 12% and KB-3-1 cytotox 21µM*.
